Measured values reported in PubChem BioAssay (NCI).
This is part of a sample that, as a whole, favours compounds with a hit. Of some 83,000 tested, about 20% had one in any assay.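 Single-concentration screen, 48 h exposure, 96-well plates. Endpoint: percent growth. Below 10 = active.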 Values without a mark were called inactive. Calls of active or inactive are those of the source.

test system: HL-60(TB) leukemia; experiment: NCI-60 one-dose screen, 48 h (100 = growth as untreated, 0 = no growth, -100 = all killed); settings: 10 µM unless noted

| SMILES | growth |
| --- | --- |
| COc1cccc(NC(=O)c2cccc(C3CCc4c(cc(OC)c(OC)c4OC)O3)c2)c1 (stereo not given) | 44.2% |
| COc1ccc(-c2cn[nH]c2-c2cc(OC)c3c(c2)OCO3)cc1 | -29% (active) |
| COc1ccc(OC)c(C2OC(c3ccc4ccccc4c3O)=NN2C(C)=O)c1 (stereo not given) | 19% |
| CCOCCC(=O)O | 106% |
| c1ccc(-c2n(Cc3ccc4ccccc4n3)cc[n+]2Cc2ccc3ccccc3n2)cc1 | -33.1% (active) |
| N#CC1(C#N)C2=C(CCCC2)NC(c2c(F)cccc2Cl)C1(C#N)C#N (stereo not given) | 6.9% (active) |
| Cc1cc(-c2ccc(N(C)C)cc2)c2sc(=O)[nH]c2n1 | 14.3% |
| COc1ccc(/C=C(/C(=O)N2CCN(Cc3ccccc3)CC2)c2cc(OC)c(OC)c(OC)c2)cc1O | 22.9% |
| Cn1ccnc1C(=O)/C=C/c1ccc(CC(=O)Nc2ccc(Br)cc2)cc1 | 0.748% (active) |
| Cc1[nH]c(C(=O)Nc2ccccc2OC2CCNCC2)c(Cl)c1Cl | -57.1% (active) |
| COc1ccc(/C=N/NC(=O)Cn2c(-c3ccc(S(C)(=O)=O)cc3)nc3cc(Cl)ccc32)cc1 | -51.6% (active) |
| O=C1/C(=C\c2cn(CC(O)CN3CCCCC3)c3ccccc23)c2ccccc2N1c1c(Cl)cccc1Cl (stereo not given) | -36.5% (active) |
| N#Cc1c(N)c(C(=O)c2ccc3c(c2)OCCO3)n2c1CCCC2 | -19.2% (active) |
| COc1cccc(-c2nn(-c3ccccc3)cc2-c2ccnc(NCCNS(=O)(=O)c3ccccc3)c2)c1 | 8.92% (active) |
| O=C(Nc1ccc(Cl)cn1)C1(c2ccccc2)CCCCC1 | 51.5% |
| Cc1ccc(N=C=C(c2ccccc2)c2ccccc2)cc1 | 18.6% |
| Oc1ccc(Cl)cc1CNc1nc2ccccc2[nH]1 | -56.6% (active) |
| O=c1nc(Nc2cccc(Cl)c2)oc2cc(Cl)oc(=O)c12 | 26.4% |
| COc1ccc(-c2c[nH]c(C(=O)O)c2-c2cc(OC)c(OC)c(OC)c2)cc1 | -13.8% (active) |
| N#Cc1c[nH]n2ccnc12 | 123% |

| SMILES | growth |
| --- | --- |
| CCOC(=O)Nc1nn[nH]n1 | 47.7% |
| COc1cc(C2C(C#N)=C(c3c[nH]c4ccccc34)Nc3nc(N)[nH]c(=O)c32)cc(OC)c1OC (stereo not given) | 42.1% |
| CC(=Nc1ccccc1)C1=C(O)C(Cc2ccccc2)NC1=O (stereo not given) | -52.3% (active) |
| CNC(=O)c1[nH]cc(-c2ccc(OC)cc2)c1-c1cc(OC)c2c(c1OC)OCO2 | 96.4% |
| O=C(Oc1ccc(CO[N+](=O)[O-])cc1)c1ccccc1 | -45.9% (active) |
| C=C1C(=O)O[C@H]2[C@H]1CC/C(CNC(=O)Cc1c[nH]c3ccccc13)=C\CC[C@@]1(C)O[C@@H]21 | -52.4% (active) |
| CC[C@]12C=CCN3CC[C@@]4(c5ccc(OC)cc5N(C)[C@H]4[C@@](O)(C(=O)OC)[C@@H]1OC(=O)CCC(=O)O[C@H]1CC[C@H]4[C@@H]5CC[C@H]6CC(=O)CC[C@]6(C)[C@H]5CC[C@]14C)[C@@H]32 | -38.2% (active) |
| NC(N)=NN=c1c(=O)c2ccccc2c1=O | 95.2% |
| O=C1CC(c2ccc(Cl)cc2)c2ncn(-c3cccc(Cl)c3)c2N1 (stereo not given) | -4.87% (active) |
| O=c1oc2ccc(Cl)cc2c(=O)n1-c1ccc(Cl)cc1F | -44.5% (active) |
| COC(c1ccccc1)(c1ccccc1)c1ccccc1 | 111% |
| CSc1nc2ncc([N+](=O)[O-])c(=O)n2[nH]1 | 106% |
| CC1(C)N=C(N)N=C(N)N1c1ccc(S(=O)(=O)Nc2nccs2)cc1 | 101% |
| CC(C)(C)c1ccc2oc(=O)n(SC(Cl)(Cl)Cl)c2c1 | 70.2% |
| COc1cccc(-c2nn(-c3ccccc3)cc2-c2ccnc(NCCCNS(=O)(=O)c3ccc(C(F)(F)F)cc3)c2)c1 | 12.4% |
| Oc1ccccc1/C=N\Nc1ccccc1 | 16.5% |
| COc1cc(/C=C/C(=O)N2CCN(C(=O)/C=C/c3ccccc3)CC2)cc(OC)c1OC | 101% |
| C#CC[C@@H]1C[C@]2(C)[C@H]3CC=C4[C@H]5[C@@H](C)[C@H](C)CC[C@]5(C(=O)NCCCN5CCN(CCCN)CC5)CC[C@@]4(C)[C@]3(C)CC[C@H]2C(C)(C)[C@H]1OC(C)=O | -55.9% (active) |
| Cc1nc2sccn2c1-c1csc(Nc2cccc(Cl)c2C)n1 | 36.4% |
| CCN1C(=O)N(CC)C2NC(SC)=NC21 (stereo not given) | 103% |
